# From PubChem
# Only some compounds are listed: those with a hit (about 3.6% of all), similar ones and a draw of the others.
# MITF act: activators of MITF-driven TRPM1 promoter reporter, primary screen, cell-based, SK-MEL-5, luciferase, single point | activation, % at 12.5 µM | AID 588334, 2011 | hit rate 0.75% among 300,000 | SK-MEL-5 TRPM1-promoter luciferase, 24 h; % of positive control, neutral wells = 0;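 active = mean activation of at least 80% with every replicate also reaching 80%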;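 also: 0% = neutral control wells and 100% = parthenolide positive control wells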
# PHOSPHO1 block: PubChem AID 1565 | Phosphoethanolamine/phosphocholine phosphatase (Homo sapiens), Q8TCT1 | recombinant PHOSPHO1, absorbance phosphatase assay | inhibition, % at 13.3 µM | hit rate 1.1% among 290,000; in the data active = inhibition above about 60%
# Target sequence (Q8TCT1 whole entry, looked up): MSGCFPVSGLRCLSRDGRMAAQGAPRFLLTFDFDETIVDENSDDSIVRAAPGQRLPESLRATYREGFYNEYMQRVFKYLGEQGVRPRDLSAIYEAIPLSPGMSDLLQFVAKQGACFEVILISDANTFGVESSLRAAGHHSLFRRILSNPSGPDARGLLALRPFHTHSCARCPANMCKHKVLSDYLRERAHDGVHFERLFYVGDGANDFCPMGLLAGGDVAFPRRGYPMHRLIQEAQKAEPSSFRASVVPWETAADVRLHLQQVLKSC
# esBAF inh: Bmi1 luciferase reporter increase in mESCs, primary screen, esBAF inhibitor project, mouse ES cells, Bmi1 luciferase knock-in, single point; 24 h; 100% = twice the neutral-well signal; reporter increase, % at 12.5 µM; hit rate 2% among 350,000; AID 602393, 2012; in the data active = activation above about 40%;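 also: 0% = median of the plate's neutral control wells and 100% = double that signal; a rise in the Bmi1 reporter signal indicates esBAF inhibition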
# Wnt bcat act: Wnt/beta-catenin pathway activators, primary screen, cell-based, plate reader, single point; Wnt/beta-catenin reporter cell assay, activator; activation, % at 9.35 µM; hit rate 1.2% among 300,000; AID 743398, 2014; in the data active = activation above about 30%, passing the limit was not always enough;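 also: 0% = neutral control wells and 100% = positive control wells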
# A3A deaminase: APOBEC3A ssDNA deaminase inhibitors, primary screen, selectivity assay for APOBEC3G inhibitor project, biochemical, FAM/TAMRA oligo cleavage fluorescence. DNA dC->dU-editing enzyme APOBEC-3A (Homo sapiens), P31941. recombinant A3A, FAM/TAMRA ssDNA deamination fluorescence. inhibition, % at 20 µM. hit rate 0.41% among 330,000. AID 493011, 2011;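 active = at least 40% inhibition at 20 µM here, with at most 30% in a related deaminase screen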;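 also: plate controls were A3A with DMSO for no effect and wells lacking A3A enzyme for full effect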
# APOBEC3G inh: APOBEC3G DNA deaminase inhibitors, primary screen, biochemical, fluorescence, single-stranded DNA substrate, uHTS. hit rate 0.28% among 330,000. AID 493012, 2011. inhibition, % at 20 µM. recombinant A3G, ssDNA deamination FAM/TAMRA fluorescence. DNA dC->dU-editing enzyme APOBEC-3G (Homo sapiens), Q9HC16;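 active = inhibition of at least 40% at 20 µM, with no more than 30% in the related APOBEC3A deaminase screen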;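 also: plate controls were DMSO wells with A3G for no effect and wells lacking A3G enzyme for full effect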
# Target sequence (Q9HC16 whole entry, looked up): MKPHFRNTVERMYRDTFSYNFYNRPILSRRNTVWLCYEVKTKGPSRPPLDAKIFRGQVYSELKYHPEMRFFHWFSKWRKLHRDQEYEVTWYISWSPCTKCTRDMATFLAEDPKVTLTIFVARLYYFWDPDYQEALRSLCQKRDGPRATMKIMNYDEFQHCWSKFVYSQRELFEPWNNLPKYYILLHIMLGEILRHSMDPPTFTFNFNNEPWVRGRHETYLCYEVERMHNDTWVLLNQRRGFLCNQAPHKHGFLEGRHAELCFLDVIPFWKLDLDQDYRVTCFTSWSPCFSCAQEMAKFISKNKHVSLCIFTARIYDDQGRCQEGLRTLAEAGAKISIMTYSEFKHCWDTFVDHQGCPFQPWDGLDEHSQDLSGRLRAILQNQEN
# APOBEC3A confirm: APOBEC3A deaminase inhibitors, retest, confirmation, selectivity assay for APOBEC3G inhibitor project, biochemical, single concentration, fluorescence readout; shares compounds with A3A deaminase; recombinant A3A, ssDNA deaminase UDG fluorescence assay; inhibition, % at 20 µM; hit rate 63% among 1,400;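 active = inhibition reaching a set limit, 80% of the first screen's cutoff, at 20 µM in any replicate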;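 also: plate controls were DMSO wells with A3A for no effect and wells lacking A3A enzyme for full effect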
# UDG ctr A3A: E. coli UDG inhibitors, confirmation, counter-screen for APOBEC3A inhibitor project, biochemical, single concentration, fluorescence, FAM/TAMRA oligo | UDG counterscreen, FAM/TAMRA uracil oligo fluorescence | inhibition, % at 20 µM | shares compounds with A3A deaminase | 1,000 tested, under 10 active | AID 504714, 2011; call rule not given here
# An asterisk follows results filed as active; / = not tested or not shown.
SMILES,MITF act,PHOSPHO1 block,esBAF inh,Wnt bcat act,A3A deaminase,APOBEC3G inh,APOBEC3A confirm,UDG ctr A3A
C[n+]1ccc(C(=O)Nc2ccccc2Cl)cc1,/,-137,1,-1,73*,14,69*,-2
CCCC[n+]1c(C)sc2cc(OC)ccc21,/,-45,/,1,65*,18,66*,-2
CCSC1=NC(=O)/C(=C2/C=Cc3ccccc3N2CC)S1,-2,-29,-1,/,40*,21,18,/
COC(=O)c1cccc(N2C(=O)c3ccccc3S2(=O)=O)c1,-2,92*,/,-6,40*,19,1,/
C[C@H](CO)N1C[C@H](C)[C@@H](CN(C)Cc2ccccc2)Oc2ncc(-c3cccc(F)c3)cc2C1=O,/,/,-3,/,/,/,/,/
CCN(CC)c1ccc(/C=C/c2ccc3ccc(OC)cc3[n+]2CC)cc1,-79,22,-66,-12,75*,26,84*,0
Cc1cccc(NC(=O)Nc2c(C)n(C)n(-c3ccccc3)c2=O)c1,2,/,0,-1,-5,-12,/,/
O=C(C[C@@H]1C=C[C@H](NC(=O)Nc2ccccc2F)[C@H](CO)O1)NCc1ccc(Cl)cc1,/,/,3,/,/,/,/,/
Cc1ccoc1C(=O)NCc1occc1C(=O)O,/,-15,-14,/,40,10,28,/
O=C(CSC1=NCCS1)NC1CCCCC1,17,-7,6,-1,49*,8,52*,0
C[n+]1c(/C=C/c2ccc3c(c2)OCO3)ccc2ccccc21,4,16,/,-2,86*,20,87*,-2
CCNC(=O)C[C@H]1CC[C@H]2[C@@H](COC[C@H](O)CN2C(=O)Nc2c(C)noc2C)O1,/,/,-1,/,/,/,/,/
CC[n+]1ccc(/C=C/c2c[nH]c3ccccc23)cc1,/,-25,-7,-6,48*,2,64*,-8
COc1ccc(CCNC(=O)c2cc3ccccc3oc2=O)cc1,10,3,25,9,0,-5,/,/
N#C/C(=C/c1cccn1-c1cccc(C(=O)O)c1)c1ccc(Cl)cc1,-1,16,/,4,70*,20,65*,/
COc1ccc(S(=O)(=O)Nc2ccc3c(c2)C(=O)N([C@@H](C)CO)C[C@H](C)[C@@H](CN(C)C(=O)NC2CCCCC2)OCCCC[C@H](C)O3)cc1,/,/,3,/,/,/,/,/
CCOc1ccc(OCCCC(=O)N2CCN(S(=O)(=O)c3ccc(Cl)cc3)CC2)cc1,0,/,-6,-2,70*,15,77*,-2
COc1ccc(/C=C(/C#N)c2cccnc2)cc1OC,7,-11,5,-4,-5,-3,/,/
CNc1nc(C)c(C(=O)OCC(=O)OC)s1,11,10,8,2,-2,-2,/,/
CSc1nc2ccc(NC(=O)c3ccc(=O)[nH]c3)cc2s1,-8,8,1,-2,42*,3,23,/
O=C(C[C@@H]1C=C[C@H](NC(=O)Nc2ccccc2)[C@@H](CO)O1)NCc1ccccn1,/,/,-4,/,/,/,/,/
COc1ccc(C(=O)N[C@H](C(=O)NCc2cccs2)C(C)C)cc1,2,-14,/,-1,40*,-4,12,-1
CCOC(=O)COn1c(=O)c(-c2ccc(Br)cc2)[n+]([O-])c2ccccc21,/,39,27,10,-4,-6,/,/
CC(C)[C@@H](C)/C=C/[C@@H](C)[C@H]1CC[C@@H]2[C@]1(C)CCC1[C@]23C=C[C@]2(C[C@@H](O)CC[C@]12C)N(c1ccc(Br)cn1)O3 (stereo partly drawn),/,/,/,-6,/,/,/,/
CC(=O)Nc1nnc(SCc2ccc(C(=O)Nc3ccccc3F)cc2)s1,21,-26,/,-1,48*,19,53*,3
SMILES,MITF act,PHOSPHO1 block,esBAF inh,Wnt bcat act,A3A deaminase,APOBEC3G inh,APOBEC3A confirm,UDG ctr A3A
CCCC#Cc1cnc2c(c1)C(=O)N([C@H](C)CO)C[C@@H](C)[C@H](CN(C)C(=O)CN1CCOCC1)O2,/,/,2,/,/,/,/,/
Cc1ccc(Nc2c(-c3ccc(C)o3)nc3cnccn23)cc1,36,3,31,26,1,19,/,/
Fc1ccc2cc(C3=CCCCC3)ncc2c1,/,/,/,-1,/,/,/,/
Oc1ccc(/C=N/Nc2ccccc2)cc1,-17,-14,6,-3,3,-1,/,/
O=C(CSc1n[nH]c(-c2ccncc2)n1)Nc1ccc(Cl)c(Cl)c1,-1,-2,-1,-2,59*,15,48*,6
CSc1ccc(CNc2ccccn2)cc1,/,76*,36,-3,48*,9,3,/
CN(C)Cc1c(C(=O)N/N=C/c2ccncc2)nnn1-c1nonc1N,-2,36,1,4,48*,-9,0,-1
CCSCCNC(=O)c1cc(-n2cnnc2)ccc1Cl,1,-25,-7,/,60*,25,60*,2
O=C1ON=C(c2ccc(Cl)c([N+](=O)[O-])c2)/C1=C/c1cccc([N+](=O)[O-])c1O,-3,/,-3,1,82*,23,88*,-3
C[C@@H]1CN([C@H](C)CO)C(=O)c2cc(NC(=O)Cc3ccccc3)ccc2O[C@@H](C)CCCCO[C@@H]1CN(C)S(=O)(=O)c1cn(C)cn1,/,/,4,/,/,/,/,/
CCn1c(C)c2c([n+]1CC)CC(C)(C)CC2=O,5,91*,-3,0,59*,27,76*,-4
CCN(c1ccccc1)S(=O)(=O)c1cc(C(=O)OC(C)C(=O)Nc2ccc3c(c2)OCCO3)ccc1C (stereo not drawn),-8,39,8,-2,50*,13,37*,1
